# Reference: the supplement of paper PMC9433436
# ± gives the standard deviation of the averaged measurements. The full ranking holds about 4,100 sequences; the median of “relative kcat/Km (krel) vs genomic leader AAAGAU” is about 1.7, and the highest 2% start at about 6.5. Many of the other results were omitted from the sample, so the highest values are more common in it than they were.
# Molecular target: T1, E. coli RNase P holoenzyme (M1 P RNA + rnpA protein) (UniProt P0A7Y8)
# T1 sequence: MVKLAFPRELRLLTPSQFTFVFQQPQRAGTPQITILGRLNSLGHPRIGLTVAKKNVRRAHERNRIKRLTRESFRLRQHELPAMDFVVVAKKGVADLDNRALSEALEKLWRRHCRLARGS
# Assay: relative kcat/Km (krel) vs genomic leader AAAGAU (relative (reference leader = 1)); higher = faster RNase P cleavage
# Description: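 HTS-Kin: a pool of ptRNA-Met (21C construct) with all 4096 combinations of 5' leader nucleotides N(-6) to N(-1) was processed in vitro by E. coli RNase P (P RNA + rnpA/C5 protein) under multiple-turnover conditions at 37 C, pH 8, 17.5 mM MgCl2. Residual substrate was Illumina-sequenced at several fractions reacted, and relative kcat/Km (krel) was computed by internal competition kinetics, calibrated to the genomic leader (AAAGAU = 1). The listed hexamer is the varied N(-6)..N(-1) leader (DNA letters), and it sits between a fixed 5' stem-loop flank (GCAUGCACGAAAGUGCGUGCUAUGAA) and the mature tRNA-Met starting GGCUACGUAGCUCAGUUGG. Two technical replicates are averaged.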
# [1] = fraction of substrate reacted: ~9-10% (9.79% repeat 1, 9.1% repeat 2)
# [2] = fraction of substrate reacted: ~13-16% (15.68% repeat 1, 13.17% repeat 2)
# [3] = fraction of substrate reacted: ~26-29% (28.66% repeat 1, 26.4% repeat 2)
Sequence,relative kcat/Km [1],relative kcat/Km [2],relative kcat/Km [3]
ACGTTG,,,1.56 ± 0.44
TGTTAA,4.01 ± 0.87,5.39 ± 1.7,7.94 ± 3.5
TAATGG,0.461 ± 0.18,,
TAATAA,3.59 ± 2,4.41 ± 0.57,5.5 ± 2.2
TTCTTG,1.95 ± 1.7,1.96 ± 0.17,4 ± 1.1
GCCTTC,3 ± 0.21,4.03 ± 2.2,5.81 ± 3.1
GGCTAC,1.69 ± 1.4,1.98 ± 0.51,2.81 ± 1.3
GTCAAC,4.47 ± 1.7,5.05 ± 1.3,7.94 ± 3.1
TGTATC,1.92 ± 0.29,2.43 ± 0.36,4 ± 1.6
CTTAGA,3.03 ± 0.85,3.18 ± 0.44,4.79 ± 1.7
GTCAAA,4.62 ± 1.6,5.99 ± 1.9,8.75 ± 3.3
ATAGTC,1.61 ± 0.89,1.42 ± 1,1.68 ± 0.75
GTGAAC,1.89 ± 0.25,2.27 ± 0.31,2.83 ± 0.88
TCCAAC,3.85 ± 2,4.11 ± 0.11,5.77 ± 1.9
GTATAA,3.41 ± 1.2,4.18 ± 0.35,5.6 ± 2
TGTCAG,,1.4 ± 0.17,3.3 ± 0.62
CTTCAG,,1.26 ± 0.073,2.21 ± 0.1
GACAGG,,,1.2 ± 0.042
GGCACT,1.99 ± 1.6,1.75 ± 0.28,2.89 ± 1.2
GCGAAA,2.4 ± 0.62,1.36 ± 0.072,2.16 ± 0.076
CTCATT,3.69 ± 1.4,5.23 ± 0.62,7.36 ± 3

Sequence,relative kcat/Km [1],relative kcat/Km [2],relative kcat/Km [3]
TGCTTC,2.79 ± 0.96,2.83 ± 0.76,3.73 ± 1.2
CTCCGC,3.56 ± 0.068,4.98 ± 1.7,6.8 ± 2.7
AGTATT,2.4 ± 0.68,3.14 ± 0.3,4.91 ± 2.2
TCCTAG,2.56 ± 0.72,3.4 ± 0.46,6.01 ± 2.7
GTCGAT,1.85 ± 0.87,2.87 ± 0.49,3.7 ± 1.3
GTCACC,3.43 ± 0.98,4.83 ± 0.44,6.98 ± 2.7
TTCGCC,4.66 ± 1.2,6.09 ± 1.6,9.48 ± 3.8
TAGTAA,3.7 ± 0.66,4.78 ± 0.65,6.72 ± 3
AACGCC,1.93 ± 0.48,3.24 ± 1.4,4.53 ± 1.3
GCCTCA,3.93 ± 1.6,4.02 ± 0.47,5.77 ± 2.1
ACCGTA,2.19 ± 0.39,2.54 ± 0.21,4.07 ± 1.4
ACGCGA,2.19 ± 0.79,1.29 ± 0.1,2.07 ± 0.28
TACCAC,3.48 ± 1.4,4.03 ± 1.6,6.63 ± 2.9
TATCAC,4.08 ± 2.5,4.88 ± 0.12,7.11 ± 2.8
TGCCAC,2.55 ± 1.6,3.121 ± 0.026,4.36 ± 1.6
TTTGAT,0.799 ± 0.12,1.01 ± 0.025,1.39 ± 0.26
TGTCAC,3.25 ± 2.2,4.8 ± 0.85,7.18 ± 3
AGAACC,1.66 ± 1.1,1.82 ± 0.43,1.82 ± 0.17
CTCGTA,3.1 ± 0.69,3.21 ± 0.68,4.83 ± 2
CGCTGG,0.49 ± 0.25,,
TACGTT,1.82 ± 0.88,1.95 ± 0.067,2.61 ± 1

Sequence,relative kcat/Km [1],relative kcat/Km [2],relative kcat/Km [3]
TAAGCC,2.57 ± 0.66,2.16 ± 0.87,1.67 ± 0.62
TTCTGC,4.12 ± 0.25,5.95 ± 2.2,8.28 ± 3.5
ATCTGA,3.86 ± 1.9,3.98 ± 0.23,6.19 ± 2.2
TCTTCA,2.36 ± 1.3,1.88 ± 0.27,2.49 ± 0.68
GATTAG,2.16 ± 2.1,2.42 ± 0.093,3.68 ± 1.1
ATAACA,0.435 ± 0.37,0.897 ± 0.17,1.43 ± 0.58
GGCCGC,1.55 ± 0.064,1.97 ± 0.17,3.73 ± 0.94
TACAAT,2.84 ± 0.75,4.74 ± 0.94,7.14 ± 3.4
ATCAAC,3.56 ± 1.5,4.05 ± 0.78,5.86 ± 1.6
GACGCT,2.24 ± 0.19,2.17 ± 0.8,3.11 ± 1.4
GTCAGT,,,2.53 ± 2.2
GTATAG,,1.79 ± 0.37,3.69 ± 0.99
GCCTAT,2.77 ± 0.47,3.91 ± 0.98,6.22 ± 2.8
ACACGG,,0.487 ± 0.4,
TAATTC,2.12 ± 1.6,2.45 ± 0.42,3.22 ± 0.89
GCGTCC,1.32 ± 0.099,1.73 ± 0.52,2.64 ± 0.41
GCATAA,1.89 ± 0.96,2 ± 0.52,3.04 ± 1.1
TTAATA,1.94 ± 0.59,2.09 ± 0.08,2.85 ± 1
AGTCTT,3.48 ± 0.67,3.72 ± 0.46,5 ± 2.2
